High-throughput results deposited in PubChem by National Center for Advancing Translational Sciences (NCATS).
Pol eta inh = blocks human DNA polymerase eta activity. AID 588591. recombinant Pol eta, fluorescent DNA replication assay. hit rate 1.2% among 390,000. Q9Y253. Potency, µM (highest dose often 114 µM), without a hit: top-dose activity change, negative = inhibition, usual class: inhibitors; note: % is set by controls: 0 for no effect and ±100 for the full control effect
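Pol eta (10 nM) was preincubated with compounds for 15 min at room temperature, after which fluorescent replication substrate (50 nM final) was added to start the reaction. Fluorescence was read kinetically at 0 and 10 min.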
POLI inh = blocks human DNA polymerase iota activity; Pol iota fluorescent replication assay, 10 min; Q9UNA4; hit rate 1% among 390,000; Potency, µM (series often up to 115 µM), for the others: top-dose activity, negative = inhibition, usual class: inhibitors
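Fluorescent replication assay read twice, at 0 min and 10 min after adding 50 nM (final) substrate. Enzyme (10 nM) and compounds were first incubated 15 min at room temperature; enzyme-free buffer wells were negative controls.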
Pol kappa inh = inhibitors of human DNA polymerase kappa; Potency, µM (titrated, usually from 107 µM), for inactives: at the top dose activity, negative = inhibition, usual class: inhibitors; hit rate 0.53% among 400,000; purified Pol kappa, fluorescent DNA synthesis assay, 10 min; Q9UBT6; AID 588579; note: % is set by controls: 0 for no effect and ±100 for the full control effect
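Enzyme at 10 nM met test compounds for 15 min at room temperature. Substrate addition (50 nM final) began the reaction, which was monitored by fluorescence at 0 and 10 min.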
Pol beta inh = blocks human DNA polymerase beta activity; P06746; hit rate 1.3% among 340,000; Pol beta primer extension/strand displacement, fluorescence kinetic; AID 485314; Potency, µM (titrated, usually from 114 µM), for inactives: at the highest dose activity change, negative = inhibition, usual class: inhibitors; note: % is set by controls: 0 for no effect and ±100 for the full control effect
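Values derive from four-parameter Hill fits of normalized kinetic data: reads at 0 and 10 min following addition of 50 nM substrate to 10 nM Pol beta preincubated 15 min with compound.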
WRN helicase inh = blocks human WRN helicase; Q14191; WRN helicase unwinding, fluorescent forked duplex, kinetic; Potency, µM (titrated, usually from 114 µM), for inactives: at the highest dose activity change, negative = inhibition, hits mostly inhibitors; hit rate 0.46% among 360,000; note: % is set by controls: 0 for no effect and ±100 for the full control effect; nearly all actives have a fitted effect of over 55% in size
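Fluorescence dequenching readout, ex 525 nm/em 598 nm, kinetic mode: forked duplex DNA (100 nM final) with adjacent fluorophore and quencher unwound by WRN (20 nM final) with 2 mM ATP. Compound preincubation 15 min, room temperature.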
FEN1 inh = human FEN1 inhibition; P39748; Recombinant FEN1 flap cleavage, fluorescence, 15 min; Potency, µM (doses to about 114 µM), for inactives: top-dose activity change, negative = inhibition, usual class: inhibitors; hit rate 0.35% among 390,000; AID 588795; note: % is set by controls: 0 for no effect and ±100 for the full control effect; nearly all actives have a fitted effect of over 65% in size
Target sequence (P39748 whole entry, looked up): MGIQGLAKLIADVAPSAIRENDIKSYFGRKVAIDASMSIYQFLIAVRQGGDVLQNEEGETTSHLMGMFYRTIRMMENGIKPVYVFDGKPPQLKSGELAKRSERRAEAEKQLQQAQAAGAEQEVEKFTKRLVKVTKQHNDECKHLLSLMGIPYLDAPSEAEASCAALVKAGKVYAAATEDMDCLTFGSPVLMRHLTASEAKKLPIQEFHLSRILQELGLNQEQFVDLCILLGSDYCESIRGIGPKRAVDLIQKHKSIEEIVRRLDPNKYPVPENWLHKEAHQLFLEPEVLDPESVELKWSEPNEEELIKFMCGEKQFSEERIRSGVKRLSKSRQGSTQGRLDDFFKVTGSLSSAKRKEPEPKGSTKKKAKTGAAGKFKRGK
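Potency values derive from four-parameter Hill fits of normalized qHTS data. The reaction used 10 nM FEN1 preincubated 15 min at room temperature with compound, then 50 nM DNA substrate, read at 0 and 15 min.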
An asterisk follows results filed as active; [ ] = dose if it differs, or a comment. Hits are enriched below; roughly 2.4% of the tested compounds scored in any of these assays. Calls come from the whole dose curve; as a rule, active = well fitted curve in the direction sought with a large enough effect; inconclusive = small, poorly fitted or top-dose-only effect, or another doubt; inactive = no such curve, though single readings can be large; an effect the other way counts as inactive or inconclusive. Potency is the fitted concentration of half-maximal effect.

CCCN(CCC)Cc1c(C(=O)N/N=C/C(C)=C\c2ccco2)nnn1-c1nonc1N was read as Pol eta inh -16.2%, POLI inh 28.0%, Pol kappa inh -5.1%, Pol beta inh -10.3%, WRN helicase inh 1.9% and FEN1 inh -6.7%.
For Cc1cc(-c2csc(NC(=O)c3ccc(=O)[nH]c3)n2)c(C)n1Cc1ccccc1 the results were Pol eta inh -14.1%, POLI inh 2.9%, Pol kappa inh -7.1%, Pol beta inh 20µM*, WRN helicase inh -0.6% and FEN1 inh -7.6%.
`COc1ccc(CNC(=O)Nc2cn(CC(C)C)c(=O)c3ccccc23)c(OC)c1` gave Pol eta inh -16.1%, POLI inh 22.4µM*, Pol kappa inh -0.9%, Pol beta inh 31.2% and FEN1 inh inconclusive.
Screening CC(=O)Nc1cccc(NC(=O)CSc2ncc(-c3ccccc3)[nH]2)c1 returned Pol eta inh 5.7%, POLI inh inconclusive, Pol kappa inh -25.4%, Pol beta inh 14.1µM*, WRN helicase inh -7.8% and FEN1 inh -6.7%.
`COc1ccc(Br)cc1CNC(=O)C(C)n1nc(C)n2c(cc3occc32)c1=O` (stereo not given) gave POLI inh 26.6%, Pol kappa inh 3.8%, Pol beta inh inconclusive and FEN1 inh -2.1%.
For Cc1nnc2ccc(-c3ccc(NS(=O)(=O)c4ccccc4[N+](=O)[O-])cc3)nn12 the results were Pol eta inh 39.8µM*, POLI inh inconclusive, Pol kappa inh inconclusive, WRN helicase inh -14.5%[11.6 µM] and FEN1 inh -30.8%.
CC1(C)C(=O)Nc2ccccc2N1C(=O)COc1ccccc1C#N was read as Pol eta inh inconclusive, POLI inh 35.5µM*, Pol kappa inh inconclusive, WRN helicase inh -2.8%[11.6 µM] and FEN1 inh -1.1%.
For O=C(Cc1ccccc1)Nc1cccc([N+](=O)[O-])c1 the results were Pol eta inh 8.7%, POLI inh -3.8%, Pol kappa inh -0.5%[60.1 µM], Pol beta inh -8.2%, WRN helicase inh -2.3% and FEN1 inh -2.1%.
For C=CSc1sc(Cl)c(N(CC)CC)c1[N+](=O)[O-] the results were Pol eta inh inconclusive, POLI inh inconclusive, Pol kappa inh -6.8%, Pol beta inh 20µM*, WRN helicase inh -23.4% and FEN1 inh -6.1%.
`O=C1CSC(=S)N1/N=C/c1cc(Br)c(O)c(Br)c1` gave Pol eta inh 11.2µM*, POLI inh 14.1µM*, Pol kappa inh 15.8µM*, Pol beta inh 20µM*, WRN helicase inh 20µM* and FEN1 inh 22.4µM*.
O=c1c(O[C@@H]2O[C@H](CO)C(O)C2O)c(-c2ccc(O)c(O)c2)oc2cc(O)cc(O)c12 (stereo not given in full) was read as Pol eta inh inconclusive, POLI inh 35.5µM*, Pol kappa inh 25.1µM*, WRN helicase inh -22.3% and FEN1 inh inconclusive.
Screening Cc1cc(C)n(CCc2nc(-c3ccc(C)o3)cs2)n1 returned Pol eta inh 15.8µM*, POLI inh inconclusive, Pol kappa inh -23.1%, Pol beta inh 50.1µM*, WRN helicase inh -6.7%[11.6 µM] and FEN1 inh -6.4%.
`COc1ccccc1N1CCN(c2ncnc3c2nnn3C)CC1` gave Pol eta inh -14.1%, POLI inh 13.5%, Pol kappa inh 4.1%[60.1 µM], Pol beta inh 0.3% and FEN1 inh -1.6%.
Screening CC(=O)Nc1ccc(/C=C/c2sc3ccccc3[n+]2CCCCI)cc1 returned POLI inh 79.4µM*, Pol kappa inh 44.7µM* and FEN1 inh inconclusive.
Screening CC(=O)OCC(NC(=O)C(Cc1ccccc1)NC(=O)OC(C)(C)C)C1OC(n2cc(C)c(=O)[nH]c2=O)C(OC(C)=O)C1OC(C)=O (stereo not given) returned POLI inh 9.0%, Pol kappa inh -19.1% and FEN1 inh 3.7%.
